About 83,000 compounds went through this panel and 20% of them were active in at least one assay; those are over-represented in the sample as a whole.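 Negative percent growth values reflect cell death: -40 means 40% of the cells present at the start died, and -100 means all died.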 A number with no mark means an inactive call. The source made the active and inactive calls. How the source made its calls: active means growth percent below 10; inactive means the rest.
What follows are compounds tested on HS 578T breast (assay: NCI-60 one-dose screen, 48 h (100 = growth as untreated, 0 = no growth, -100 = all killed)). Settings: 10 µM unless noted.
Work on `O=c1ccn(-c2ncnc3nc[nH]c23)cc1` yielded a growth of 81.7%.
For `CCN(CC)c1ccc(CNc2ccnc3ccccc23)cc1`, the growth was 90.1%.
In the case of `COc1ccc(/C=C\c2cc(OC)c(OC)c(OC)c2)cc1OC(=O)c1cccc(Cn2cc(CCOC(=O)c3cccc(Cn4nnc5c4C(=O)c4ccccc4C5=O)c3)nn2)c1`, the growth is reported as 5.15% (active).
For `O=C1Nc2ccc3c(c2/C1=C\c1cc2c(cc1Br)OCO2)OCO3`, the growth was -14.5% (active).
`O=C1/C(=C/c2ccccc2)CN(C(=O)CCN2CCC(=NO)CC2)C/C1=C\c1ccccc1` showed a growth of 17%.
For `COc1ccc(Nc2nc(N)nc3c2CCN(Cc2ccc(OC)cc2OC)C3=O)cc1`, the growth was 82.7%.
For `Cc1nn(-c2ccc([N+](=O)[O-])cc2)c2ncnc(NCCc3ccccc3)c12`, the growth was 101%.
With `CCN(CC)CCC(CNc1ccnc2cc(Cl)ccc12)c1ccc(Cl)cc1` (centres undefined) the growth was -66.8% (active).
With `OC(c1cc2cc(Br)ccc2c2cc(Br)ccc12)C1CCCCN1` (centres undefined) the growth was -53.1% (active).
`COC(=O)c1cc2cc(-c3ccc(OC)cc3)cnc2[nH]1` gave a growth of 33.8%.
For `Cc1ccc(S(=O)(=O)n2cc(C(=O)C(=O)N3CCOCC3)c3ccccc32)cc1`, the growth was 101%.
`COc1ccc(-c2nc(/C=N/Nc3cc(C)nc4ccc(Cl)cc34)c(C)o2)cc1` was tested, and the growth was -29.3% (active).
`COc1ccc(-c2cn(-c3cccc(C(=O)/C=C/c4cc(OC)c(OC)c(OC)c4)c3)c(=O)[nH]2)cc1OC` showed a growth of 87.9%.
With `CCCCCCCCCCCCNC(=O)[C@H]1CSC(c2ccsc2)N1` (some centres undefined) the growth was -56.5% (active).
Compound `O=C(N/N=C/C=C\c1ccccc1)C(=O)N/N=C/C=C/c1ccccc1` has a growth of 116%.
`N=C(N)c1ccc(-c2ccc(-c3ccc4ccccc4c3)s2)cc1` showed a growth of 104%.
In the case of `COc1cc(/C=C/C(=O)c2cccc(-n3cc(-c4cc(OC)c(OC)c(OC)c4)[nH]c3=O)c2)cc(OC)c1OC`, the growth is reported as 62.4%.
`N=C(N)c1ccc(-c2ccc(-c3ccc(-c4cccs4)s3)s2)cc1` gave a growth of 99.3%.
`COc1ccc(-c2ccc(-c3ccc(C(=N)N)s3)s2)cc1Cl` gave a growth of 87%.
Compound `O=c1[nH]c2ccc(Br)cc2c2c1C(c1ccc(Cl)cc1)c1c(ncn3nc(-c4ccco4)nc13)O2` (centres undefined) has a growth of 35.6%.
With `N=C(N)c1ccc(-c2cc(Cl)cc(Cl)c2)cn1` the growth was 87.2%.
Work on `Cc1nc2ncccc2nc1Nc1ccc(S(=O)(=O)Nc2cncs2)cc1` yielded a growth of 92.8%.
In the case of `Cc1cc(N/N=C/c2nc(-c3ccccc3)oc2C)c2cc(Cl)ccc2n1`, the growth is reported as -48.9% (active).
With `Cc1nc2ncccc2nc1Nc1ccc(S(=O)(=O)Nc2ccccn2)cc1` the growth was 92.9%.
`NC(=S)N/N=C1\CCCC(C(F)(F)F)C1` (centres undefined) was tested, and the growth was 111%.
With `Oc1ccc2cc(Br)ccc2c1-c1c(O)ccc2cc(Br)ccc12` the growth was 50.2%.
With `CCC(=O)Oc1ccc(/C(=C(/C)Cc2cccc(OC)c2)c2ccc(OCCN(C)C)cc2)cc1` the growth was 93.5%.
In the case of `COC1=C(OC)C(=O)C(CCCCCCCCCC[P+](c2ccccc2)(c2ccccc2)c2ccccc2)=C(C)C1=O`, the growth is reported as -58.9% (active).
`COc1ccc(-c2ccc(-c3ccc(C(=N)N)cn3)s2)cc1OC` was tested, and the growth was 97.2%.
